From PubChem BioAssay
Rows were chosen to be rich in hits. Some 1.2% of all compounds tested hit in one or more screens of this group.
MsrA inh – inhibitors of bovine MsrA; purified bovine MsrA, absorbance read-out; inhibition, % at 15.5 µM; 360,000 tested, 0.75% active; AID 651718; in the data active means inhibition above about 4.5%;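 further: 0% = vehicle wells with enzyme and 100% = reference inhibitor wells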
GC-B act – GC-B (human) receptor activation; HEK293-GC-B cells, CNP EC30, cGMP TR-FRET; 0% at EC30 CNP, 100% saturating CNP; activation, % at 10 µM; 370,000 tested, 0.11% active; AID 1920062;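 active means activation at 10 µM reaching about 35% in either raw or pattern-adjusted values, limit read from the data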
NPR1 activator – GC-A (human) enzyme activation; P16066; 370,000 tested, 0.14% active; activation, % at 10 µM; HEK293 GC-A cells, cGMP TR-FRET, EC30 ANP; 0% at EC30 ANP, 100% saturating ANP; AID 1671463; in the data active means activation above about 40%
Target sequence (P16066 whole entry, looked up): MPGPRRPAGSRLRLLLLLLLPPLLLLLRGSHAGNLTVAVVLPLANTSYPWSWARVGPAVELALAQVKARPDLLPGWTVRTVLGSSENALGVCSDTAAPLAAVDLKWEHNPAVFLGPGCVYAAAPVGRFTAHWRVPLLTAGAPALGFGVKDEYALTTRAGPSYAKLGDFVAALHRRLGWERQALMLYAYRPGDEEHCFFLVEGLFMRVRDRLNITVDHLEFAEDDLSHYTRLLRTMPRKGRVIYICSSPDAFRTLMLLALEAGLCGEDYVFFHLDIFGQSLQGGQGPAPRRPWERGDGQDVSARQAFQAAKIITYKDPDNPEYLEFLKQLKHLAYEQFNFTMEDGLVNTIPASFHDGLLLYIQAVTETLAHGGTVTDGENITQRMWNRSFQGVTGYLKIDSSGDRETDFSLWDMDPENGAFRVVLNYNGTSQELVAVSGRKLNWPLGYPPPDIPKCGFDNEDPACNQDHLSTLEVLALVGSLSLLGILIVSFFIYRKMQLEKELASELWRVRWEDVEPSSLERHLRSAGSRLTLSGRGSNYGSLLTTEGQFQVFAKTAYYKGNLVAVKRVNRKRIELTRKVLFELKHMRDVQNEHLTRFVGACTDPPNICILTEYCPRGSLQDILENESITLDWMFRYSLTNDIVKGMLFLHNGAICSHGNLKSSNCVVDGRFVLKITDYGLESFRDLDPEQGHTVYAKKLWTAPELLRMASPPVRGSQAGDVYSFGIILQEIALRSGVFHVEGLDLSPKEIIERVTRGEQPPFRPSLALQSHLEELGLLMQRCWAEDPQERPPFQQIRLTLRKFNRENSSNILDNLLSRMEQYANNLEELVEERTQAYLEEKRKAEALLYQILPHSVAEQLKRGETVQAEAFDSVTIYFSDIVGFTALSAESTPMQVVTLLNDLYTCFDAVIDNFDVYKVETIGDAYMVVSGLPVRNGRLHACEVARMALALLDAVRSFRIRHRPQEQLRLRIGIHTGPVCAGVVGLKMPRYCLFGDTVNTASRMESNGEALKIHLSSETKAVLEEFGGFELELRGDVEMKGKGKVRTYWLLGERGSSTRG
bovine MsrA act – activators of bovine methionine sulfoxide reductase A | activation, % at 10.6 µM | AID 602163 | 360,000 tested, 0.3% active | purified bovine MsrA, absorbance read-out; in the data active means activation above about 7.5%;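 further: 0% = vehicle and 100% = reference activator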
MsrA act confirm – bovine methionine sulfoxide reductase A activation confirmed; shares compounds with bovine MsrA act; purified bovine MsrA, absorbance read-out; activation, % at 10.6 µM; 1,000 tested, 12% active; AID 602270; in the data active means activation above about 4%;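 further: enzyme coupled to thioredoxin and thioredoxin reductase with NADPH; 0% = vehicle wells and 100% = reference activator wells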
Numbers without * were called inactive; · = no result given.

SMILES | MsrA inh | GC-B act | NPR1 activator | bovine MsrA act | MsrA act confirm
CCn1c2ccccc2c2cc(NC(=O)COC(=O)c3cc(F)ccc3F)ccc21 | · | -5 | -2 | · | ·
O=C(NCc1ccccc1)N1CCN(Cc2nc3ccccc3c(=O)[nH]2)CC1 | · | -6 | 2 | · | ·
CCCC[C@H]1C2CC(OC(=O)NCc3ccc(Cl)cc3)C(C2)[C@H]2CCCCN21 (some centres not stated) | · | 1 | 1 | · | ·
Cc1ccc(/C=N/Nc2nncn2N)cc1 | 0 | -2 | -4 | 8.5* | -1
Cc1cc(=O)oc2c(C(=O)/C=C/c3ccccc3)c(O)ccc12 | -1 | -12 | -2 | -4 | ·
CN(C)c1ccc(-c2sc(Nc3ccccc3)n[n+]2-c2ccc(F)cc2)cc1 | 1 | -14 | -6 | 0 | ·
CCN=C1NC(c2ccccc2C(F)(F)F)C(C(=O)OC)=C(C)N1C (configuration not stated) | 0 | -2 | 3 | · | ·
O=C(Nc1cccc([N+](=O)[O-])c1)c1ccc([N+](=O)[O-])o1 | 2 | -7 | -1 | 9.8* | 5.7*
O=C(/C=C/c1ccccc1)C1=C(O)C(=O)N(CCO)C1c1cccc([N+](=O)[O-])c1 (configuration not stated) | 2 | 5 | 3 | 9.9* | -1
CC(C)C[C@H](NC1(C(=O)NC2CCCCC2)CCCCC1)C(=O)NCC(c1ccccc1)c1ccccc1 | · | 7 | 0 | · | ·
CC1Cc2cc(/C=C3/SC(N4CCC(C(N)=O)CC4)=NC3=O)ccc2O1 (configuration not stated) | 4.6* | -6 | 0 | -3 | ·
COc1cc(-c2nc3cnccn3c2Nc2ccc3c(c2)OCCO3)ccc1O | 3 | 17 | 22 | -2 | ·
O=C1c2ccccc2-c2c1cccc2C(=O)N(CCO)CCO | 0 | -2 | -4 | 12* | -1
CCC(=O)NC1=C(NC(C)c2ccccc2)C(=O)c2ccccc2C1=O (configuration not stated) | 0 | -9 | -7 | 11* | -1
COc1ccc(NC(=O)N(C)C[C@H]2OCCCC[C@@H](C)Oc3ccc(NC(=O)c4ccccc4)cc3C(=O)N([C@H](C)CO)C[C@@H]2C)cc1 | 0 | 5 | 2 | 11* | -2
CCN(CC)c1ccc(-c2sc(Nc3ccccc3)n[n+]2-c2ccc(F)cc2)cc1 | 3 | -5 | -3 | 17* | 4.0*
COc1ccc(C2CC(c3cccs3)=Nc3ccccc3S2)cc1 (configuration not stated) | 3 | -2 | -10 | 10* | -1
O=C1ON=C(c2ccccc2)/C1=C\c1ccco1 | 0 | 42* | 27 | -3 | ·
C[C@H]1[C@@H](OC(=O)Nc2ccccc2C(F)(F)F)CC[C@@]23CCCN2C(=O)CCC[C@@H]13 | · | -2 | 0 | · | ·
CCN1CCN(C2=C(NS(=O)(=O)c3ccc(NC(C)=O)cc3)C(=O)c3ccccc3C2=O)CC1 | 2 | 0 | -1 | 8.9* | 1
Cc1ccc(S(=O)(=O)NC[C@@H]2C[C@H](c3ccccc3)ON2S(=O)(=O)c2ccc(C)cc2)cc1 | · | -3 | 0 | · | ·
C[C@@H]1CCCCO[C@H](CN(C)C(=O)C2CCCCC2)[C@@H](C)CN([C@H](C)CO)C(=O)c2cc(NS(=O)(=O)c3cccs3)ccc2O1 | -1 | -2 | 0 | · | ·
CCN1CCN(C2=C(NS(=O)(=O)c3ccc(C)cc3)C(=O)c3ccccc3C2=O)CC1 | -1 | -6 | -5 | 5 | ·
COc1ccc2cc(-c3ccccc3)c(=O)oc2c1 | 2 | -5 | 5 | -4 | ·
CCOc1ccc2c(c1)C(C)=CC(C)(C)N2S(=O)(=O)c1ccc(NC(C)=O)cc1 | 0 | -4 | -1 | 8.2* | -1
SMILES | MsrA inh | GC-B act | NPR1 activator | bovine MsrA act | MsrA act confirm
Cc1ccc(-n2c([C@@H]3C[C@H]3c3ccccc3)n[nH]c2=S)cc1 | 0 | 2 | 0 | 8.9* | -3
C#CCOCCOCCOCCNc1nc(N2CCN(C(=O)[C@H]([C@@H](C)CC)n3cc(CCCN=C(N)N)nn3)CC2)nc(N2CCN(C(=O)[C@H]([C@@H](C)CC)n3cc(CCC(=O)O)nn3)CC2)n1 | 0 | 1 | 3 | 7.9* | -1
CCOC(=O)Cn1nc(C)c(NC(=O)COc2ccccc2)c1C | -1 | 5 | 3 | 8.0* | 2
CC1CCCN(CCCNC(=O)c2coc3nc4ccccc4nc23)C1 (configuration not stated) | 0 | 5 | 0 | 1 | ·
CCOc1ccc(CCNC(=O)c2cc3sccc3n2Cc2cccc(C)c2)cc1OCC | · | -8 | -6 | · | ·
CN(C)S(=O)(=O)c1cccc(NC(=S)NC(=O)c2ccco2)c1 | 0 | -2 | -4 | 11* | -4
COc1ccc(-n2c(O)c(/C=N/Nc3nc(C)cc(C)n3)c3ccccc3c2=O)cc1OC | 1 | 2 | 1 | -9 | ·
COC(=O)[C@]12C[C@H](CC(=O)NCCCN3CCCC3=O)C(=O)N(Cc3ccco3)C1=C[C@H](COCc1ccccc1)O[C@@H]2C | · | 8 | 2 | · | ·
